Assay outcomes from PubChem.
GLP1R inv ag: qHTS of GLP-1 Receptor Inverse Agonists (Inhibition Mode). Potency, µM (top dose mostly 38.3 µM), for the others: at the top dose activity change, negative = inhibition, hits mostly inhibitors. 1.6% of 410,000 active. Glucagon-like peptide 1 receptor (Homo sapiens), P43220. HEK293 GLP-1R CRE-luciferase, luminescence, 24 h; GLP-1R form is constitutively active; further: potency means the concentration at half of the fitted maximal effect; on the % scale 0 is the no-effect control and ±100 the full control effect; nearly all actives have a fitted effect of over 55% in size
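Readout was luciferase luminescence, measured 12 min after detection reagent at room temperature. Beforehand, GLP-1R reporter HEK293 cells had sat 12 h, then received compounds for 24 hr at 37 deg C.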
KCNH2 3.1 block: qHTS for Inhibitors of KCHN2 3.1: Mutant qHTS. Potassium voltage-gated channel subfamily H member 2, brain isoform KCNH2 3.1 (human). U2OS KCNH2 3.1, thallium flux FluxOr; hits give low values. activity change, % (tested at about 1.8 µM). 0.95% of 340,000 active;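 active means maximum activity change below -70%; inconclusive means maximum activity change from -70% to -50%; inactive means maximum activity change above -50%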;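 further: thallium influx rate constant from kinetic fluorescence after stimulation buffer; on the % scale 0 is the no-effect control and ±100 the full control effect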
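FluxOr-based Tl+ influx in U2OS cells transduced with KCNH2 3.1 virus; rate constants normalized to DMSO controls.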
GLP-1R agonist: qHTS of GLP-1 Receptor Agonists; Glucagon-like peptide 1 receptor (Homo sapiens), P43220; HEK293 GLP-1R CRE-luciferase, luminescence, 4-6 h; cells express a hypersensitive GLP-1R form; Potency, µM (titrated, usually from 45.6 µM), inactives show at the highest dose activation, actives largely listed as activators; 0.007% of 380,000 active; further: potency means the concentration at half of the fitted maximal effect; % of control where 0% means no effect
hERG WT inh: qHTS for Inhibitors of KCHN2 3.1: Wildtype qHTS; Voltage-gated inwardly rectifying potassium channel KCNH2 (Homo sapiens), Q12809; U2OS, BacMam KCNH2, thallium flux FluxOr; hits give low values; activity change, % at 1.84 µM; 0.37% of 340,000 active; AID 720551, 2013;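 active means maximum activity change below -70%; inconclusive means maximum activity change between -70% and -50%; inactive means maximum activity change above -50%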; further: on the % scale 0 is the no-effect control and ±100 the full control effect
Target sequence (Q12809 whole entry, looked up): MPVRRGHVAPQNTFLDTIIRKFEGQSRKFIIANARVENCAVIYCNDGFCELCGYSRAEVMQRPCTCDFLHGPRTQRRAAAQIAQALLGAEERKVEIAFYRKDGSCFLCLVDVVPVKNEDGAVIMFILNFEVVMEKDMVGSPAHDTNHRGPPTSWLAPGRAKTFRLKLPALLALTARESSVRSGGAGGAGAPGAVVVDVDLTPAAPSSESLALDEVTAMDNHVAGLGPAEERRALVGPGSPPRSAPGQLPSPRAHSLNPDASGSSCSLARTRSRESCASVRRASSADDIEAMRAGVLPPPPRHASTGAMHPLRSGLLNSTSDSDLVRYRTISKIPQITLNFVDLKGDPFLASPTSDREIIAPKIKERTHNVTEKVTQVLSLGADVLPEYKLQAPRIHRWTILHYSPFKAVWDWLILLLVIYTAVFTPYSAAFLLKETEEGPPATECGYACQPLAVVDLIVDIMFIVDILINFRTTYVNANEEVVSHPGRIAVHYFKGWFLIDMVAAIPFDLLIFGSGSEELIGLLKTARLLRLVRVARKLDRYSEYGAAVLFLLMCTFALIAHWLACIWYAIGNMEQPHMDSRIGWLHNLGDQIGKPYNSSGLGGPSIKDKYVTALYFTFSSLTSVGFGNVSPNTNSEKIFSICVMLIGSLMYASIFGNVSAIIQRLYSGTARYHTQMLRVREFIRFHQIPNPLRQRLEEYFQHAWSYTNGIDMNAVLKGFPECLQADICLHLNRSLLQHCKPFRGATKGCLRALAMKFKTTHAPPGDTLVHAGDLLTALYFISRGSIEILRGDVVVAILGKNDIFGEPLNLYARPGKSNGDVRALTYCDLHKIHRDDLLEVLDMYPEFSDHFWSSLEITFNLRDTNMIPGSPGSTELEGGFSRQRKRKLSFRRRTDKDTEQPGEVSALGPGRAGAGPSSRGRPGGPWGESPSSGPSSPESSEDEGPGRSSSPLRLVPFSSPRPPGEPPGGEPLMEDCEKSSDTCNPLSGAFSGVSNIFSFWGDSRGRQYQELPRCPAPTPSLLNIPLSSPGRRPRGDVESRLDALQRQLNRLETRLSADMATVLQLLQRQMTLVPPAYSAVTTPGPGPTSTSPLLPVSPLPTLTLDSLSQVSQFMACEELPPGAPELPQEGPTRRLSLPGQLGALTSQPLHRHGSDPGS
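U2OS cells transduced with wild-type KCNH2 virus are loaded with FluxOr dye for 45 min, and thallium flux is measured in kinetic reads before and after stimulation buffer. Rate constants are normalized to DMSO controls.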
GLS inh: qHTS for Inhibitors of Glutaminase (GLS) | Glutaminase kidney isoform, mitochondrial (Homo sapiens), O94925 | GLS enzymatic activity, qHTS titration | Potency, µM (highest dose often 45.5 µM), for the others: top-dose activity change, negative = inhibition, most hits filed as inhibitors | 0.21% of 410,000 active; further: potency means the concentration at half of the fitted maximal effect; on the % scale 0 is the no-effect control and ±100 the full control effect
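hKGA in 45 mM KH2PO4 (pH 8.2), 0.02% Tween-20 with compound, then 1mM L-Glutamine (stock as added) plus glutamate oxidase/HRP/Amplex red coupling mix. Fluorescence read initially and after 30 min at RT; signal change reflects glutamate formation.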
GLP1R cytotox: qHTS of GLP-1 Receptor Inverse Agonists: Cytotox Screen; HEK293 cAMP-luciferase reporter cells, luminescence, 24 h; Potency, µM (titrated, usually from 38.3 µM), for the others: at the highest dose activity change, negative = inhibition, hits mostly inhibitors; 0.13% of 410,000 active;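 further: loss of luciferase light is scored as toxicity; potency means the concentration at half of the fitted maximal effect; on the % scale 0 is the no-effect control and ±100 the full control effect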
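Seeding density was 200 cells/uL; after overnight-length (12 h) culture, 23 nL compounds went on for 24 h at 37 °C. Readout used a luciferase detection reagent, luminescence taken after 12 min at room temperature.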
Active calls of the source: *; ? = inconclusive; · = no result given; [ ] = remark or other dose. A selection: hits, their analogues and other compounds. The true share with any hit is near 2.8%. Unless noted, the call rests on the fitted dose curve; in most records, active means well fitted curve in the direction sought with a large enough effect; inconclusive means small, poorly fitted or top-dose-only effect, or another doubt; inactive means no such curve, though single readings can be large; an effect the other way counts as inactive or inconclusive.

SMILES | GLP1R inv ag | KCNH2 3.1 block | GLP-1R agonist | hERG WT inh | GLS inh | GLP1R cytotox
O=C(Cn1cc(S(=O)(=O)Cc2cccc(Cl)c2)c2ccccc21)Nc1ccccc1C(F)(F)F | -17% | · | · | · | -2% | -1%
CC(C)CC(c1nnnn1Cc1ccco1)N1CCN(c2cccc(Cl)c2)CC1 (centres undefined) | 10µM* | 11 | 1% | 11 | 10% | -1%
COc1cccc(CNC(=O)c2ccc(CS(=O)Cc3ccc(C)cc3)o2)c1 (centres undefined) | -13% | 17 | 12% | -3 | 0% | 5%
O=C(NCCCn1ccnc1)/C(=C/c1ccccc1)NC(=O)c1ccccc1 | -17% | -113* | 5% | -137* | -13% | -2%
CCOC(=O)C1CCN(C(c2cccnc2)c2c(NC(=O)c3ccco3)sc(C)c2C)CC1 (centres undefined) | ? | 0 | 0% | -7 | 4% | 0%
COc1cc(C(C#N)N2CCC(c3ccccc3)=N2)ccc1O (centres undefined) | 22% | 1 | 9% | -6 | 10µM* | -8%
Cc1ccc2c(CC(=O)NCC3(N4CCOCC4)CCCCC3)coc2c1C | ? | -4 | -7% | -13 | -7% | 2%
COc1ccc(CNC(=O)[C@@H](NC(=O)C2CCN(C(=O)[C@@H](N)Cc3ccccc3)CC2)C(C)C)cc1 | 13% | 4 | 5% | 3 | -2% | -26%
CCOc1cc(/C=C2\SC(=S)N(Nc3ccccc3)C2=O)ccc1O | ? | -30 | -3% | -4 | 19% | -8%
CCOc1ccccc1CNC(=O)c1[nH]c2ccccc2c1Sc1ccccc1 | ? | · | · | · | -1% | 2%
Cc1[nH]c2ccc(C(=O)N3CCN(c4ccccc4F)CC3)cc2c1C | ? | · | · | · | 2% | -1%
Cc1ccc(-n2c(Cc3ccccc3)nnc2SCc2nc(-c3cccs3)no2)cc1 | 10µM* | · | · | · | -26% | -6%
O=C(Cc1cccc(C(F)(F)F)c1)NCc1cccc(Cl)c1 | 10µM* | 1 | 10% | -4 | 1% | 0%
CCN1CCC(NC(=O)Nc2ccc(F)cc2F)CC1 | 4% | -86* | -1% | -4 | -3% | -4%
O=C(Nc1nnc(S(=O)(=O)N2CCCCCC2)s1)c1ccccc1Cl | ? | -76* | 0% | -4 | 21% | 0%
CCCN(CC1CC1)C(=O)CCc1nnc(CCc2c[nH]c3ccccc23)o1 | ? | -98* | 0% | 5 | 11% | -6%
C=CCN(CC=C)C(=S)NC(=O)c1ccc(C)c(Br)c1 | 3.2µM* | · | -3% | ? | -14% | ?
Cc1ccccc1CCN(CC(=O)NCc1ccc(F)cc1)C(=O)c1csnn1 | -29% | -16 | 0% | -2 | -1% | -5%
COc1cccc(CNC(=O)c2cc3cccc4c3n2CC(C)S4)c1OC (centres undefined) | ? | · | · | · | -8% | -14%
COCCCNCCOCCOc1ccc(Cl)cc1C(C)(C)C | 3.5µM* | -28 | -14% | -1 | -14% | ?
Cc1cc(C)cc(NC(=S)N2CCN(c3ncc(C(F)(F)F)cc3Cl)CC2)c1 | -29% | 15 | 5% | -1 | -11% | -5%
S=C(Nc1ccccc1Cl)N(Cc1ccccc1)Cc1ccccn1 | 10µM* | 0 | 5% | 2 | -12% | ?
CCOc1ccc(CN2CCC(n3nccc3NC(=O)CCCc3ccccc3)CC2)cc1 | ? | 4 | -6% | -132* | -1% | 5%
Cc1c(CCOC(=O)C2C3CC4CC(C3)CC2C4)sc[n+]1CC(=O)c1ccc(Br)cc1 (centres undefined) | 11µM* | 5 | -55% | -2 | -7% | ?
Cc1cc(=O)n2nc(N3CCCC(C(=O)NCCc4ccccc4)C3)sc2n1 (centres undefined) | 13% | -8 | 0% | -8 | 10% | 5%
SMILES | GLP1R inv ag | KCNH2 3.1 block | GLP-1R agonist | hERG WT inh | GLS inh | GLP1R cytotox
COc1ccccc1N1CCN(C(=O)CSc2nc3ccccc3nc2N2CCC(C)CC2)CC1 | 5µM* | 2 | 9% | -7 | 4% | -1%
COC(=O)CSc1nnc(C)n1-c1ccc(C)cc1 | 3% | 2 | -9% | -2 | 4% | 5%
COc1ccccc1C(=O)Nc1ccccc1SCc1cc(=O)c2ccccc2[nH]1 | 16% | · | · | · | -6% | 4%
COc1ccc(NC(=O)N2CCc3c(sc4c3CCCC4)C2c2ccccc2OC)cc1 (centres undefined) | 15% | · | · | · | 8% | -13%
CN(C)c1ccc(CNCCC(Cc2ccccc2)c2ccco2)cc1 (centres undefined) | ? | -49 | 5% | 14 | -7% | ?
COc1cc(/C=C/C(=O)OCC(=O)Nc2ccc(C)cc2[N+](=O)[O-])ccc1O | 2% | 3 | -3% | -9 | 5.6µM* | 2%
CCN(C(=O)c1cnc(N2CCN(c3ncccn3)CC2)c2ccccc12)c1cccc(Cl)c1 | 10µM* | 14 | -4% | 30 | -10% | -19%
O=C(CSc1nc(-c2ccccc2)cn1-c1ccccc1F)Nc1ccc(F)cc1 | ? | · | · | · | -5% | 4%
CC(C)CCN1CCN(Cc2cccn2-c2nccs2)CC1CCO (centres undefined) | -8% | -4 | -4% | 26 | 4% | 1%
O=C1C=CC2(C=C1)O[C@H](Cc1ccccc1)[C@@H](Cc1ccccc1)O2 | ? | · | -36% | 20 | -12% | 2µM*
COC(=O)c1cc2oc3ccccc3c2n1CC(=O)Nc1ccc(Cl)cc1F | 15% | · | · | · | -6% | -4%
CCOC(=O)c1cc(-c2ccco2)nn1-c1ccc(C)cc1 | -6%[7.66 µM] | -5 | 12% | -4 | -10% | -1%[7.66 µM]
COc1cc(Br)c(C[N+]2(CCOCCC3CCC4CC3C4(C)C)CCOCC2)cc1OC (centres undefined) | · | · | 1% | · | -13% | ·
Cc1cc(C)n2c(Nc3ccccc3C)c(-c3cccs3)nc2n1 | -8% | · | 0% | · | -2% | 4%
CC(=O)c1ccc(OCC(O)CN(C)CCOc2ccc(Br)cc2)cc1 (centres undefined) | 10µM* | -31 | 0% | -38 | -9% | 10%
